Experimental data reported in PubChem BioAssay (Tox21).
“And” between values parts separate entries of the source, which are not always exact repeats. Identical values can stand only once. Results filed as inconclusive are left out. A call without a number means that no potency is given here. Some structures have more than one record in an assay (separate samples or runs), and their calls can disagree. The source made the active and inactive calls. The rule behind the calls is not given here.

test: qHTS assay to identify small molecule antagonists of the estrogen related receptor signaling pathway with the pleiotropic PPARgamma coactivator (PGC) from Tox21 10K library (AID 1224841); settings: PGC/ERR reporter cell line, ONE-Glo luciferase, 18 h; series mostly up to 92.4 µM; note: actives are mostly falling curves and most rising ones were filed inactive; nearly all actives have a fitted effect of over 50% in size
Excerpt: U.S. Tox21 Program National Center for Advancing Translational Sciences [NCATS] NIH Chemical Genomics Center [NCGC] U.S. Environmental Protection Agency [EPA] National Institutes of Environmental Health Sciences [NIEHS] National Toxicology Program [NTP] U.S. Food and Drug Administration [FDA] Tox21 Assay Overview: Estrogen related receptors (ERRs), the first orphan nuclear receptors discovered, play an important role in the control of cellular energy metabolism. ERRs are required for high-energy production in response to the environmental challenges. The pleiotropic PPARgamma coactivator (PGC) is a major partner of ERR and a key regulator in energy homeostasis. Together they have been implicated in the etiology of metabolic disorders such as Type 2 diabetes and metabolic syndrome. ERR-alpha was also identified as an adverse marker for breast cancer progression; ERR-alpha-positive tumors have a poor prognosis. To screen and to identify environmental compounds that perturb the ERR and PGC/ERR signaling pathways could provide valuable information for potential therapeutic or preventive measures in the treatment of metabolic disease. For identifying PGC/ERR antagonists, PGC/ERR cell line (provided by NTP) has been used to screen Tox21 10K library.
Tox21 Assay Protocol Summary: The PGC/ERR cells were dispensed at 2,000 cells/5 ul/well in 1536-well white plates using a Multidrop dispenser. After the assay plates were incubated at a 37 C/5% CO2 incubator for 6 hours, 23 nL of compounds dissolved in DMSO, positive and negative controls or DMSO only was transferred to the assay plate by a pin tool. The plates were incubated at 37 C for 18 hours. 4 ul/well of One-Glo reagent was added into the assay plates using a Flying Reagent Dispenser. After 30-minute incubation at room temperature, the luminescence intensity in the plates was measured using a ViewLux plate reader.
Potency is the fitted concentration of half-maximal effect.

SMILES	Potency
O=[N+]([O-])c1ccccc1O	inactive
O=c1nc(O)n(Cl)c(=O)n1Cl	inactive
CC(=O)[O][Hg][c]1ccccc1	2.71 µM (active) and 4.86 µM (active) and 9.44 µM (active)
CCNc1nc(Cl)nc(NCC)n1	inactive
O=P1(N(CCCl)CCCl)NCCCO1 (stereo not drawn)	inactive
COP(=O)(OC)C(O)C(Cl)(Cl)Cl (stereo not drawn)	24.6 µM (active) and inactive
COc1ccccc1N	inactive
O=c1[nH]c(=O)n(Cl)c(=O)n1Cl	inactive
CCOP(=S)(OCC)Oc1ccc2c(C)c(Cl)c(=O)oc2c1	inactive
O=C(O)CCl	inactive
COCC(=O)N(c1c(C)cccc1C)C(C)C(=O)OC (stereo not drawn)	inactive
C[C@]12CCC(=O)C=C1CC[C@@H]1[C@@H]2CC[C@]2(C)C(=O)CC[C@@H]12	67.4 µM (active) and inactive
OCCOc1ccccc1	inactive
